According to the supplement of paper PMC6555819:

tested on: RARa homodimer (NR concentration 270 nM); experiment: PBM binding z-score (relative to random genomic background probes); higher = stronger binding; sequences stand for … in GC…GCGATTGACAGCGTAGAATGAAGG
How it was run: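 The probes on custom Agilent 4×180K protein-binding microarrays were double-stranded, with 34-nt variable regions bearing direct-repeat seeds, single-nucleotide variants, half-site ablations and random human genomic background sequences. Incubation lasted 1 h with ligand-free nuclear receptor dimers in PBS pH 7.4, 2% milk, 0.02% Triton X-100, 1 mM DTT, 0.2 mg/mL BSA and 0.4 mg/ml salmon testes DNA. Antibodies against each partner (one per run) detected bound dimers, and fluorescence scans were regression-normalized. Binding z-scores take the random background probes as reference.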

Sequence	PBM binding z-score
CGTCCAAGGTCAAGGTCGGTGAAAGAGACTCGAA	0.962
TCTTGTAGATCAATAGAGGTTCAGAAAGTGCGCT	0.189
CCTACTGGGCCAACGTCATTGATCAGTCAAAGCA	-0.369
AGAACGAGGGCACGCAGAGTTGATAGCAGAGTAG	-0.379
GCCTATAGGTAATACAAGGTGAAAGTCCGATTGT	-0.186
TAGCCTAGGTCATTGGGCGAGTATAGTACGCATC	-0.259
ACAGACAGGTGAGTGAAGGTAACTAAGCTGGACG	0.112
TTACCAAGTTGAGCTGAGGTCGTTGATCCAACTC	-0.601
TGAGTGAGGTTAAAGATCAGGGAACGTGGCGTCG	0.307
CCTCGGAGGACTGAAGGTCAGAGCTGTCCGCTTT	-0.166
CCTACTGGGCCACGGTCATTGATCAGTCAAAGCA	-0.863
GGAACGAGGACATTCGAGTTGATAGCATGGCGAT	-0.136
CTACCAAGGAGAACAAGGTCGTTGATTACTATTC	0.421
TCGAGTAGGTTGGGGGCATTCAGAATGGCGTCGA	0.0369
CCAGATAGGTGAAAGGTAACTCAGTCTGGTACGC	0.659
ACTCGGAGGACAAAGGCCAGAGCTACGCCAGTGA	-0.32
CAAACTAGGTCAAGTTCAAAGTCGGTTTGTGCCA	1.55
GTACCAAGGTGGATAGGTCGTTGATGAGTAGGCG	0.114
TCTGCTCGGTCAGTTGGTCAGCTAACGAGCTGCC	-1.55
CATACAGTGTCAGCTAGGCCAGAGTAGGGACGGC	0.038

Sequence	PBM binding z-score
CGTCCAAGGACAAAGGTCAGTGAAGAGATGACGG	1.02
TCTATTACTTGATTAGGGCAACCGAAACAGCGGA	1.04
ACTATTAGTTGAGACGAGGACAACCGATAGGTTG	0.918
GGTATTAGTTGAAAGGGCAACCGAATGATTCTCG	2.51
CCGACTGGGGCAAGGGTACCATAACGCACAGCCA	-0.395
CGTCCAAGGTCAGCAGGTCAGTGACAGCGACGTG	2.42
CAAGCTAGGTCACGAAAGGTCAAAGTCGAATGAC	4.08
TAGCCTAGGTCATGCGGGCCATTATAGTGTCGGC	-0.379
CAAACTAGGTCACCGGAAGGTCAAAGACCGCATG	2.64
TCATATAGGTAAATGCTAGGTGAAAGCCCGATCT	0.798
CTCGAAAGGTCGTGCTCAGGCGAGTATACCAAAC	-0.0786
GCTAGTTGGTCAGTAAAAGTTCACACACCGGTCG	1.14
CCGACTGGGGCATAAGGTTACCTTAAGCCAGCCC	-0.764
TAGCCTAGGTCATTCAGGGGCCAGTAAAGAAAGC	0.0478
CATACTGGGTCAGCTAGGCCAGAGTAGGGACGGC	-0.0823
CAGCCTAGGTCAGTGCCAGTATAGGAGGAACGTT	-0.0242
TCTCGGAGGACACGAAAGGTCAGATCTCGACATC	0.369
CAAACTAGGTCAAAGGTCCAAGTCGAGCCAACCA	0.553
CAAACTAGGTCCAAGGTCAAAGTCGAGCCAACCA	1.6
